From PubChem BioAssay
Active and inactive are the calls of the source. No rule for the calls is given here.

Each compound was assayed against Pantothenate synthetase (Mycobacterium tuberculosis (strain ATCC 25618 / H37Rv)) (UniProt P9WIL5) (assay: Recombinant Mtb pantothenate synthetase (PanC) inhibitors, coupled enzyme, confirmatory (AID 375;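 also: 0% = full reaction with vehicle and 100% = no enzyme background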)). Settings: coupled enzyme assay; at 10 µM, active compounds read high.
Sequence of Pantothenate synthetase (Mycobacterium tuberculosis (strain ATCC 25618 / H37Rv)) (P9WIL5 whole entry, looked up): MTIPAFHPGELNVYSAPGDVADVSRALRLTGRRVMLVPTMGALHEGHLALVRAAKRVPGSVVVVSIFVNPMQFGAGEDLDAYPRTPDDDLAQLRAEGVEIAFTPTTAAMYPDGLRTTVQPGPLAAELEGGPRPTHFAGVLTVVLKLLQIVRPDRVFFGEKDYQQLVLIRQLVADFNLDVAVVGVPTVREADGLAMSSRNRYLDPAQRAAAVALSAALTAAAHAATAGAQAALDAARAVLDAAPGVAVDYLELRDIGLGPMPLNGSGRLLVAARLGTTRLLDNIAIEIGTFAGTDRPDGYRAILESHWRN

**Q.** For `COCCCNC(=O)CCCn1c(=O)c2ccccc2n(CC(=O)Nc2c(C)cccc2C)c1=O`, which inhibition is on record?
**A.** The inhibition was 0% (inactive).

**Q.** Which inhibition does the source give for `CC1(C)CC(=O)c2sc(NS(C)(=O)=O)nc2C1` here?
**A.** Its inhibition is 0% (inactive).

**Q.** Which inhibition does the source give for `CC1(C2(O)CC(c3ccccc3)ON2)CCCCC1` (stereo not given) here?
**A.** The inhibition was 2% (inactive).

**Q.** Which inhibition does the source give for `CCCN1C(=O)c2cc(C(=O)O)ccc2C1O` (stereo not given) here?
**A.** Its inhibition is 0% (inactive).

**Q.** Which inhibition does the source give for `CCOC(=O)c1cnn(-c2cc(C)nc3c(-c4ccccc4)c(C)nn23)c1N` here?
**A.** Its inhibition is 6% (inactive).
